Results as given in PubChem BioAssay AID808 (Columbia University Molecular Screening Center, 2007).
Out of some 93,000 compounds screened, about 180 (0.19%) were called active.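 Rule for the calls: active = activation above the screen mean plus 3 SD, with well images confirming the hit on visual review (cut at about 28% in these data, passing the limit was not always enough); inconclusive = activation above that limit but images do not confirm it; inactive = activation not above that limit.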 What follows is part of a selection rich in actives, with near analogues and random picks from the rest.

Experiment: potentiators of TNFa-induced VCAM1 expression, primary screen, imaging, HUVEC, TNFa stimulus, immunofluorescence (AID 808);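 note: signal is the number of cytoplasmic VCAM-1 stained grains per positive cell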
Settings: HUVEC TNFa-stimulated VCAM-1 immunofluorescence, high-content imaging; at 2 µM; active compounds read high; scaled per plate to unstimulated/TNFa-only wells

activation, inactive:
COC(=O)c1ccc(NC(=O)Nc2ccc(C)cc2)cc1 -1.4%
Cc1cnc(NC(=O)CSc2nnc(-c3ccccc3)n2Cc2ccccc2)s1 -2%
CCCN1C(=O)C(NS(=O)(=O)c2ccc(N)cc2)(C(F)(F)F)C(C(=O)OC)=C1C (stereo not given) 1.5%
C=C(Br)CN1CCN(CC(=C)Br)CC1 17.8%
O=c1c2ccccc2nc2n1C(CSCc1cccc(C(F)(F)F)c1)CS2 (stereo not given) -7.9%
CCOCc1nnc(NC(=O)CSc2ccc(C)cc2)s1 5.6%
CC(C)C(=O)N1CCN(c2nc(-c3ccccc3)c3c(c2C#N)CC(C)(C)OC3)CC1 -36.7%
CCOc1ccc(NC(=O)CCC(=O)n2nc(C)cc2C)cc1 -6.7%
CCCC(=O)n1nc(-c2ccccc2)nc1N 25.9%
NS(=O)(=O)c1cccnc1Nc1cccc(Cl)c1 4.4%
Cc1[nH]n(-c2ccc(Cl)cc2)c(=O)c1/C=N/n1c(C)nc2ccccc2c1=O 9.2%
O=C(CSCc1ccccc1Cl)NNC(=O)c1ccccc1 -5.4%
CCOC(=O)c1sc(NC(=S)n2cc(C)cn2)c(C(=O)OCC)c1C -0.6%
CCN(CC)CCCNC(=O)CCc1ccccc1 4.1%
O=C(Nc1cc2c3c(c1)C1CCCC1CN3CC1CCCC21)c1ccc([N+](=O)[O-])cc1 (stereo not given) -2.9%
COc1cc(/C=N\NC(=O)C2C(=O)NCC2c2ccccc2)cc(OC)c1O (stereo not given) -1.5%
Cn1cc([N+](=O)[O-])c(C(=O)Nc2ccc3c(c2)OCCO3)n1 -36.8%
CCCc1nc2scc(-c3ccc(C)cc3)c2c(=O)n1N -5.6%
CC(C)NC(=O)c1ccccc1S(=O)c1ccccc1C#N (stereo not given) -0.6%
Cc1cccc(N=C2NC(=O)CS2)c1C -97.1%
CSc1nc2ccccc2cc1/C=C(\C#N)c1ccc(Cl)cc1Cl -3.2%
O=C1c2ccccc2C2=Nc3ccccc3SC(c3ccccc3F)C12 (stereo not given) -0.2%
CC(C)OC(=O)c1cc(NC(=O)C2C3CCC(O3)C2C(=O)O)cc(C(=O)OC(C)C)c1 (stereo not given) 15.7%
O=[N+]([O-])c1ccccc1/C=N/n1c(COc2ccccc2)n[nH]c1=S -14.7%
CCN(CC)C(=O)CSC1c2ccccc2C(=O)N1c1ccccc1 (stereo not given) -7.1%
C/C(=C\C(=O)c1ccccc1)Nc1cccc(O)c1 2.2%
Cc1ccc(CCNC(=O)C2CCN(S(=O)(=O)N3CCCC3)CC2)cc1 -9.5%
NC(=O)COc1ccc2c3c(c(=O)oc2c1)CCCCC3 -35%
CCOc1ccccc1Nc1nnc(SCc2ccc(C(=O)OC)o2)s1 -4.9%
C/C(=C\C(=O)c1cccnc1)Nc1ccc(C)c(C)c1 -89.1%
CCC(=O)Nc1ccc(S(=O)(=O)NCC2CCCO2)cc1 (stereo not given) -5.4%
CCC(=O)Nc1cccc(NC(=O)c2cccnc2)c1 -7.7%
O=C1c2ccccc2C(=O)c2c1cccc2N1CCN(Cc2ccccc2)CC1 8.5%
CCOC(=O)CCc1c(C)c(C#N)c2[nH]c3ccccc3n2c1=O 0.5%
CC(N)C12CC3CC(CC(O)(C3)C1)C2 (stereo not given) 1%
COc1cc(-c2nc(-c3ccncc3)no2)cc(OC)c1OC 1.5%
O=S(=O)(c1cccs1)N1CCN(Cc2ccccc2)CC1 6.9%
CC1(C)Cc2cccc(OCC(N)=O)c2O1 -5.6%
NC(=O)CCCC1=NS(=O)(=O)c2ccccc2N1 2.1%
O=C(c1ccco1)N1CCN(C(=O)C2c3ccccc3Oc3ccccc32)CC1 -5.9%
CCN(CC)P(=O)(/C(Cl)=C\Nc1c(C)n(C)n(-c2ccccc2)c1=O)N(CC)CC 10.1%
CCOc1ccc(NC(=O)Nc2ccc(N(C)C(C)=O)cc2)cc1 16.6%
O=C(NCCN1CCOCC1)[C@H](Cc1ccccc1)N1C(=O)c2ccccc2C1=O -8.5%
O=C(c1ccc(Cl)cc1)c1ccc(OCC(O)CN2CCCCC2)cc1 (stereo not given) -0.9%
C=CCn1c(COc2cccc3cccnc23)nnc1SCC(=O)OC -28.4%
CC(=O)c1cc(NC(=O)c2ccccc2)c(=O)oc1/C=C/N(C)C 16.1%
CC(=O)Nc1ccc(S(=O)(=O)N2CCN(C(=O)c3ccccc3F)CC2)cc1 -7.6%
Cc1nc2nc[nH]n2c(=O)c1NC(=O)c1cccc(OCC(C)C)c1 -5.4%
CCCNC(=O)Nc1ccccc1C(=O)Nc1ccc(OC)cc1 -2.4%
O=C(CO/N=C/c1ccccc1O)NNC(=O)c1ccccc1Cl 2.1%
CSCc1cc(N2CCOCC2)nc(SCc2ccc(Cl)cc2Cl)n1 -7.6%
Cc1cc(=O)oc(C)c1C(=O)NC1CC(C)(C)NC(C)(C)C1 12.6%
Cn1cnc([N+](=O)[O-])c1Nc1ccccc1O 17.4%
O=C(COC(=O)C12CC3CC(CC(C3)C1)C2)NCc1ccco1 3.3%
CCc1ccc2oc(=O)cc(CN3CCCCC3C)c2c1 (stereo not given) -6.7%
O=C(COc1ccc2ccccc2c1)N1CCN(C(=O)c2cccs2)CC1 -21.6%
CCOC(=O)c1ccc(NC(=O)CS(=O)(=O)c2cn(CC)c3ccccc23)cc1 -6.9%
COc1ccc(CCN(Cc2cc3cccc(C)c3[nH]c2=O)C(=O)N2CCCC2)cc1OC -91.4%
CC(=O)c1ccc(OCCN2CCOCC2)cc1 -16.7%
Cc1cccc(C(=O)NCCCN2CCCC2=O)c1 26%
Oc1ccc2nc(Cc3ccccc3)[nH]c2c1 5.6%
CC(=O)Nc1ccc(S(=O)(=O)NCCc2ccccc2)cc1 -7.2%
O=C(Nc1ccc(Sc2ccc(Br)cc2)cc1)c1ccco1 -2.8%
CCCNS(=O)(=O)c1ccc(CCC(=O)NCc2cccnc2)cc1 34.1%
COc1ccccc1C(=O)C(O)c1ccccc1OC (stereo not given) 4.6%
CC(CCc1ccccc1)NC(=O)c1ccc(Br)o1 (stereo not given) -95.4%
Nc1cc(=O)nc(SCc2ccccc2)n1Cc1ccco1 -95%
O=C(OCC(=O)N1CCCC1)c1ccco1 -4.1%
CCC(=O)c1ccc(OCC(O)CN2CCN(c3cccc(C(F)(F)F)c3)CC2)cc1 (stereo not given) 4.1%
CC(=O)c1ccc(Oc2cc(C)nc(-n3nc(C)cc3C)n2)cc1 -75.8%
CCn1c(NC(=O)c2ccccc2)c(-c2cccs2)c(=O)c2ccccc21 -8.7%
CCOC(=O)NCc1ccc2c(c1)OCO2 -8.2%
CC1(C)OC(=O)N2CCc3ccccc3C21C (stereo not given) 0.2%
CCN(CC(=O)NC(C)C)C(=O)CCNC(=O)c1ccc(Cl)cc1 -9.6%
O=C(Nc1nncs1)c1ccccc1NS(=O)(=O)c1cccs1 5.4%
Brc1ccc(-c2nnc(-c3ccccc3)o2)o1 20.5%
CCCc1cc(=O)[nH]c(SCc2ccc(C#N)cc2)n1 -3%
CCOC(=O)N1CCC(NC(=O)c2ccc3nc(N4CCOCC4)sc3c2)CC1 -2.2%
Nc1nonc1-c1noc(-c2ccc(Br)o2)n1 9.6%
O=C(CS(=O)(=O)Cc1ccccc1)NCC1CCCO1 (stereo not given) 24.8%
COCCOC(=O)C1=C(C)N=c2s/c(=C\c3cccs3)c(=O)n2C1c1cccs1 (stereo not given) -3.2%
Cc1ccc(N2C(=O)c3ccccc3C2(O)c2ncc[nH]2)cc1 (stereo not given) -0.7%
Cc1ccc(C)c(NC2=NCC(=O)N2c2ccc3c(c2)OCCO3)c1 21.9%
C/C(=N\NC(=O)c1ccc(C)cc1)C1C(=O)c2ccccc2C1=O -6.4%
Cc1ccc(S(=O)(=O)NCCSC(C)(C)C)cc1 -9%
CSc1ccc(Cl)c(C(=O)OCC(=O)N2CC(C)OC(C)C2)c1 (stereo not given) 4.1%
COc1cc(/C=N/NC(=O)Nc2ccccc2)ccc1OCCOc1ccccc1C -51.1%
C=CCn1c(COc2ccccc2F)nnc1SCC(=O)N1CC(=O)Nc2ccccc21 -4.4%
CC1(C)C2CCC13CS(=O)(=O)NC3C2 (stereo not given) 19.3%
CCOc1ccc(OCc2ccc(C(=O)Nc3cccc(C)n3)o2)cc1 9.1%
CC(c1ccccn1)N(CCN(C)C)C(=S)Nc1ccccc1F (stereo not given) 1.7%
CCOC(=O)c1ccc(NC(=O)CSc2ncccn2)cc1 21.4%
COc1ccc(Nc2cc(=O)oc3ccccc23)cc1 -88.9%
COC(=O)C1=C(C)N=C2SC(C)C(=O)N2C1/C=C/c1ccccc1 (stereo not given) -6.2%
C=CCn1c(N)c(C(=O)OCC(C)C)c2nc3ccccc3nc21 -94.4%
CC1(C)C/C(=C(/C#N)C(N)=O)CCO1 3.2%
CN(C)CCCn1c(N)c(C#N)c2nc(C#N)c(C#N)nc21 -7.9%
Cc1cccc(OCCCC(=O)Nc2ccc(S(=O)(=O)N3CCCC3)cc2)c1 -20.4%
CCC(=O)NCCc1nc2ccccc2n1CC -6.7%
C=CCn1c(Cn2nnc3ccccc32)nnc1SCC(=O)N/N=C/c1cc(Br)cc(OC)c1O 1.7%
O=C(O)c1ccc(COc2c(F)c(F)cc(F)c2F)o1 1.5%
CC(=O)c1cccc(S(=O)(=O)N2CCC(n3nnc4cc(F)ccc43)CC2)c1 -54.7%
O=C(CSc1nc2ccccc2o1)N1CCN(c2ccc(Cl)cc2)CC1 6.9%
c1ccc(CSc2nnc(-c3ccco3)n2Cc2ccccc2)cc1 1.1%
CSCCC(C(=O)NC1=NCCS1)N1C(=O)c2ccccc2C1=O (stereo not given) 5.7%
O=C(COC(=O)c1ccc(S(=O)(=O)N2CCc3ccccc3C2)cc1)NC(=O)NCc1ccco1 -0.5%
O=C(NCc1ccco1)c1sc2cccc(F)c2c1Cl 0.7%
CCCNS(=O)(=O)c1ccc2c(c1)CCCN2C(C)=O -100%

activation, active:
COc1ccc(/C=N/Nc2nc3ccccc3o2)cc1OC 32.9%
COCCNS(=O)(=O)c1cc(Br)ccc1OC 35.9%
CC1(C)CC(=O)C=C(N2CCCC2)C1 79%
COc1ccc(OC)c(N=Cc2c(O)[nH]c3ccccc23)c1 41.3%
CC1=NN(C(C)C)C(=O)C1 25%
CCN(CC(=O)Nc1ccc2c(c1)OCCO2)Cc1cc(=O)oc2cc(C)c(C)cc12 54.4%
CCOc1cc(-c2cc(-c3ccc(OC)cc3)nc(N)c2C#N)ccc1O 32.6%
